# In PubChem BioAssay AID720537 (National Center for Advancing Translational Sciences (NCATS), 2013):
# About 55 (3%) of roughly 1,600 compounds were called active. Not shown: some 10% with an inconclusive outcome. Not all results are given here. A number with no mark means an inactive call. Calls follow the shape of the dose curve; as a rule, active = well fitted inhibition curve with a large enough effect; inconclusive = small, poorly fitted or top-dose-only effect; inactive = no such curve, though single readings can be large or run the other way.
# Assay: qHTS for Inhibitors of TGF-b: Hit Validation in HepG2 Cells using COP promoter; also: nearly all actives have a fitted effect of over 70% in size
# Conditions: HepG2 COP-GFP TGF-b reporter, GFP fluorescence, 18 h, cells stimulated by added recombinant TGF-beta; series mostly up to 46.1 µM; activity, negative = inhibition: at the top concentration
# Excerpt: TGF-b is a main component in the TGF-b signaling pathway which plays diverse roles in cellular and development pathways. TGF-b is the mediated by the transcription factors Smads. Although the Smad-dependent pathway is the primary canonical TGF-b signaling node, TGF-b1 can also activate alternative signaling pathways, including those involving MAPK (ERK, JNK and p38). This interaction may mediate or enhance Smad-dependent responses, or can exert Smad-independent effects. The complexity of this signaling cascade allows the TGF-b superfamily to perform unique, overlapping or redundant functions. We believe that targeting the TGF-beta pathway at the Smad-transcription factor level may eliminate the consequences of disrupting the entire pathway and offer specificity without affecting other signaling pathways. Smad3 is the primary transducer of TGF-b's signals and Smad3 regulates many functions attributed to TGF-b signaling. We hypothesize that Smad3 inhibitors will selectively eliminate Smad3-specific TGF-beta signals without undesired off-target effects. We aim to identify Smad3-small molecule antagonists using a quantitative high throughput screening (qHTS) approach. A high-throughput assay was developed to screen the NIH Molecular Libraries Small Molecule Repository (MLSMR). This is a cell based assay, where TGF-b is tagged with GFP. This assays tests the hits identified from the primary screen in HepG2 cells, but using a cop promoter rather than a caga promoter. True actives from the primary screen will also be active in this assay. NIH Chemical Genomics Center [NCGC] NIH Molecular Libraries Probe Centers Network [MLPCN] MLPCN Grant: MH087449 Assay Submitter (PI): Sushil Rane, National Institute of Diabetes and Kidney Diseases
# Suspensions of trypsinized HEPG2 COP-GFP cells were dispensed into white, tissue culture-treated, solid 1536-well plates at 5uL/well (1000 cells/well final concentration) in DMEM medium supplemented with 1% FBS. Plates were incubated at 37 degrees C for 2 hours, after which 23 nL of compounds or DMSO were delivered to each well using a pin tool. One uL of recombinant TGF-beta in DMEM (1% FBS) was then dispensed (500 pg/mL final concentration), and plates were incubated at 37 degrees C for 18 hours. The plates were measured on an Acumen eX3 Explorer plate reader for GFP fluorescence (ex488/em500-530). GFP values were calculated by determining the mean GFP fluorescence of individual cells, and compiling these values for each well to determine a total well GFP signal. The %Activity was determined from the corrected fluorescence values. A titration of the known TGF-B inhibitor SB431542 was included to monitor plate performance, while unstimulated HEPG2 (-TGF-B) control wells were used to normalize %Activity of identified inhibitors; unstimulated wells corresponded to 100%Activity (full inhibition), while stimulated cell controls (+DMSO) were used to normalize 0%Activity (no inhibition). Concentration-response curves were fitted to the signals arising from the resulting fluorescence. The concentration-effect curves were then classified based on curve quality (r2), response magnitude and degree of measured activity, and compounds were subsequently categorized based on their curve class.
# Potency is read from the fitted curve at half-maximal effect.
SMILES,Potency,"activity, negative = inhibition [%]"
O=[N+]([O-])c1ccccc1S(=O)(=O)Nc1cccc2cccnc12,–,35.7
O=c1[nH]c(CCl)nc2cc(-c3ccc(Cl)cc3)sc12,–,20.5
Clc1ccc(Nc2nc(-c3cccs3)cs2)nc1,–,18.4
CC(=O)c1cccc(-c2cnc3c(NC=O)cc(-c4ccc(N(C)C)cc4)cn23)c1,–,0.802
COc1ccc(C)cc1S(=O)(=O)N1CCN(S(=O)(=O)c2cc(C(=O)O)ccc2C)CC1,–,-3.02
CN(C)CCNC(=O)c1ccc(Cl)c2cc3ccccc3nc12,–,-6.16
Cc1ccc(S(=O)(=O)Nc2ccc3c(c2)C(=O)N([C@H](C)CO)C[C@@H](C)[C@@H](CN(C)C(=O)Nc2cccc4ccccc24)O3)cc1,–,-0.193
CCC(C)N1C(=O)S/C(=C/c2ccc(Sc3nc4ccccc4[nH]3)o2)C1=O (stereo not given),–,34.9
O=C(CCC(=O)N1CCN(S(=O)(=O)c2ccc(Cl)cc2)CC1)NCc1cccc(C(F)(F)F)c1,–,25.9
Cc1cc(C)cc(N(CC(=O)N2CC=C(c3ccccc3)CC2)S(=O)(=O)c2c(C)noc2C)c1,–,1.43
S=C(NCC1COc2ccccc2O1)Nc1ccc(Br)cc1 (stereo not given),–,30.5
O=C(/C(=C/c1cccc(Cl)c1)c1nc2ccccc2[nH]1)c1ccccc1,–,45.1
O=C(NC1=CC(=O)c2ccccc2C1=O)c1ccccc1,16.4 µM (active),–
CCCc1cc(-c2n[nH]c(=S)n2CC)c2ccccc2n1,–,3.17
CCOc1ccc(NS(=O)(=O)c2ccc(C(=O)NC3CCN(Cc4ccccc4)CC3)cc2)cc1,–,61.9
O=C(Nc1ccc(C2CC2(Cl)Cl)cc1)c1cccc([N+](=O)[O-])c1 (stereo not given),–,18.1
COc1ccc(CC(=O)Nc2ccccc2NC(=O)c2ccco2)cc1OC,–,5.51
Clc1ccc2c(c1)C1=C(C(c3ccncc3)O2)C(c2ccc(Br)cc2)n2ncnc2N1 (stereo not given),–,13

SMILES,Potency,"activity, negative = inhibition [%]"
COc1ccc(CNC(=O)C[C@H]2C[C@H](C(=O)N3CCOCC3)[C@@]3(CCC4CCCC4)c4[nH]c5ccc(Cl)cc5c4CCN3C2=O)cc1OC,–,53.4
CCCOc1ccccc1C1CC(=O)Nc2cc3c(cc21)OCO3 (stereo not given),–,1.95
CN(C)c1nc(=Nc2cccc(Cl)c2)ss1,–,14.4
COc1c(C(C)C)oc2cc3oc(=O)ccc3cc12,–,67.8
COc1ccc2nc(N3CCN(C(=O)c4ccc([N+](=O)[O-])o4)CC3)sc2c1,–,-6.27
COc1ccc(-c2onc(C)c2-c2ccc3c(c2)OCCO3)c(O)c1,–,42.4
CN(C(=O)c1cccc(NC(=O)Cc2cccc([N+](=O)[O-])c2)c1)C1CCCCC1,–,13.5
CN(C)C(=O)c1cccc(-c2cnc3sc(NCc4ccc5c(c4)OCO5)nn23)c1,–,14.9
c1ccc(-c2cn3c(n2)CCc2ccc4cccnc4c2-3)cc1,–,17.3
Cc1nn(-c2ccccc2)c(C)c1/C=N/NC(=O)CSc1nc2ccccc2c(=O)n1-c1ccccc1,–,-7.84
Cc1cccc(-c2nc(Nc3ccc(O)cc3)c3ccccc3n2)c1,–,75.3
CCCOc1ccc(F)cc1-c1cc(C(=O)Nc2ccc(F)c(Cl)c2)[nH]n1,–,52.1
COc1ccccc1CSc1ncc(-c2ccc([N+](=O)[O-])cc2)[nH]1,–,54.3
CCOc1ccc(CCN2C(=S)N([C@@H](CC(C)C)CN3CCC[C@@H]3CN3C(=S)NC[C@@H]3Cc3ccc(O)cc3)C[C@@H]2CC(C)C)cc1,–,25.5
COc1cc(/C=C2\Oc3ccc(C#Cc4ccc(O)cc4)cc3C2=O)cc(OC)c1,–,0.311
Cc1oc2c(F)c(F)c(F)c(F)c2c1S(=O)(=O)Nc1cccc(C(F)(F)F)c1,–,54.8
Cc1ccc(CN2CC(N3CCC(Cc4ccccc4)CC3)CS2(=O)=O)cc1 (stereo not given),–,2.5
